Test system: Vero E6 infected with SARS-CoV-2
Assay: inhibition of SARS-CoV-2 cytopathic effect; higher = more antiviral protection, active = above 15
Details: 48 h

Measured: inhibition of SARS-CoV-2 cytopathic effect

C[C@@H](N)Cc1c[nH]c2ccc(O)cc12 [alpha-methylserotonin]
inactive: 1 nM -0.1% | 8.33 nM -1.31% | 100 nM -1.23% | 833.33 nM -0.05% | 10000 nM -3.72%

N#CC(Cc1ccc(O)cc1)c1ccc(O)cc1 (stereo not given) [diarylpropionitrile]
inactive: 1 nM -1.07% | 8.33 nM 1.57% | 100 nM -1.11% | 833.33 nM -3.56% | 10000 nM -1.54%

Cc1nc(Nc2ccc(F)cc2)nc(N2CCc3ccccc3C2C)c1C (stereo not given) [revaprazan]
inactive: 1 nM 0.41% | 8.33 nM 1.64% | 100 nM 2.31% | 833.33 nM 1.17% | 10000 nM 1.72%

N=C(N)Nc1ccc(Cl)cc1 [4-chlorophenylguanidine]
inactive: 1 nM 0.9% | 8.33 nM 1.22% | 100 nM 0.63% | 833.33 nM -0.99% | 10000 nM 0.95%

Cc1cn([C@H]2C[C@H](N=[N+]=[N-])[C@@H](CO)O2)c(=O)[nH]c1=O [zidovudine]
inactive: 1 nM 3.53% | 8.33 nM 3.15% | 100 nM 6.14% | 833.33 nM 2.68% | 10000 nM -0.41%

CON(C)C(=O)N1N=C(c2cc(F)ccc2F)S[C@@]1(CCCN)c1ccccc1 [filanesib]
inactive: 1 nM -0.78% | 8.33 nM -1.05% | 100 nM -1.91% | 833.33 nM -0.01% | 10000 nM -2.39%

c1nc(CC2CCNCC2)c[nH]1 [immepip]
inactive: 1 nM -1.43% | 8.33 nM -3.19% | 100 nM -3.25% | 833.33 nM -0.04% | 10000 nM 0.13%

COc1ccccc1OCC(O)CNC(C)C (stereo not given) [moprolol]
inactive: 1 nM -0.33% | 8.33 nM -2.22% | 100 nM -0.82% | 833.33 nM -3.01% | 10000 nM -2.72%

Fc1ccc(C(c2ccccc2)(c2ccccc2F)n2ccnc2)cc1 (stereo not given) [flutrimazole]
inactive: 1 nM -1.84% | 8.33 nM -3.27% | 100 nM -4.23% | 833.33 nM -1.83% | 10000 nM -1.07%

O=C(NC(=O)c1c(F)cccc1Cl)NC1c2ccccc2-c2ccccc21
inactive: 1 nM -0.23% | 8.33 nM -0.67% | 100 nM 1.6% | 833.33 nM 2.13% | 10000 nM 0.4%

O=c1c(-c2ccccc2)c1-c1ccccc1 [diphencyprone]
inactive: 1 nM -0.95% | 8.33 nM 0.49% | 100 nM -1.61% | 833.33 nM -1.95% | 10000 nM 5.98%

O=C(O)CCC(=O)C(=O)O [2-oxoglutaric-acid]
inactive: 1 nM -3.15% | 8.33 nM -0.14% | 100 nM 1.87% | 833.33 nM 0.16% | 10000 nM -2.21%

CCOc1ccc(C(=O)OCCN(CC)CC)cc1 [parethoxycaine]
inactive: 1 nM 0.82% | 8.33 nM -3.01% | 100 nM -2.92% | 833.33 nM -0.3% | 10000 nM -0.09%

C#C[C@]1(OC(C)=O)CC[C@H]2[C@@H]3CCC4=C[C@@H](OC(C)=O)CC[C@@H]4[C@H]3CC[C@@]21C [ethynodiol-diacetate]
inactive: 1 nM 1.35% | 8.33 nM 3.73% | 100 nM 2.52% | 833.33 nM -2.62% | 10000 nM -1.63%

CN1C(C(=O)Nc2ccccn2)=C(O)c2sccc2S1(=O)=O [tenoxicam]
inactive: 1 nM -1.61% | 8.33 nM -5.04% | 100 nM -1.6% | 833.33 nM 0.7% | 10000 nM -2.71%

COc1ccc(-c2cc3nccn3c(Nc3ncccc3C(N)=O)n2)cc1OC
inactive: 1 nM -3.34% | 8.33 nM -0.9% | 100 nM -4.75% | 833.33 nM -2.69% | 10000 nM -6.9%

O=C1OC(c2ccc(O)cc2)(c2ccc(O)cc2)c2ccccc21 [phenolphthalein]
inactive: 1 nM -1.78% | 8.33 nM 2.66% | 100 nM -1.09% | 833.33 nM -0.27% | 10000 nM 0.56%

CCN(CC)CCOc1ccc(Cc2ccccc2)cc1
inactive: 1 nM -2.21% | 8.33 nM -0.5% | 100 nM -4.41% | 833.33 nM 0.19% | 10000 nM -0.76%

CCC(N)C(O)c1ccc(O)c(O)c1 (stereo not given) [ethylnorepinephrine]
inactive: 1 nM -0.61% | 8.33 nM 0.7% | 100 nM 0.54% | 833.33 nM -1.28% | 10000 nM -0.69%

Cc1ccc([N+](=O)[O-])cc1S(=O)(=O)N(C)/N=C/c1cnc2ccc(Br)cn12
inactive: 1 nM 0.29% | 8.33 nM -0.13% | 100 nM -5.92% | 833.33 nM -16.5% | 10000 nM -5.86%

CCC/C=C1\OC(=O)C2=C1CCC=C2 [ligustilide]
inactive: 1 nM 8.3% | 8.33 nM 9.89% | 100 nM 8.75% | 833.33 nM 5.16% | 10000 nM 5.79%

CN(C)C(=O)Oc1cc(OC(=O)N(C)C)cc(C(O)CNC(C)(C)C)c1 (stereo not given) [bambuterol]
inactive: 1 nM -2.95% | 8.33 nM -0.79% | 100 nM -1.68% | 833.33 nM -1.56% | 10000 nM -1.86%

O=C(Cc1ccc(Cl)c(Cl)c1)N1CCCC[C@@H]1CN1CCCC1
inactive: 1 nM -0.96% | 8.33 nM 2.64% | 100 nM 1.57% | 833.33 nM -0.63% | 10000 nM -4.8%

CCOP(=S)(OCC)Oc1nc(Cl)c(Cl)cc1Cl [chlorpyrifos]
inactive: 1 nM 0.53% | 8.33 nM 2.45% | 100 nM -0.67% | 833.33 nM 0.54% | 10000 nM -4.79%

CCCCCCOc1nsnc1C1=CCCN(C)C1 [xanomeline]
inactive: 1 nM 0.86% | 8.33 nM -0.07% | 100 nM -1.23% | 833.33 nM -1.94% | 10000 nM -0.8%

C[C@]12CC[C@@H]3c4ccc(OC(=O)c5ccccc5)cc4CC[C@H]3[C@@H]1CC[C@@H]2O [estradiol-benzoate]
inactive: 1 nM -5.16% | 8.33 nM -2.11% | 100 nM -2.68% | 833.33 nM -4.8% | 10000 nM -5.99%

CC(C)C(=O)Nc1ncc(-c2cc(C(F)F)nn2-c2c(Cl)cccc2Cl)s1
inactive: 1 nM 0.32% | 8.33 nM 2.58% | 100 nM -0.32% | 833.33 nM -2.46% | 10000 nM -5.83%

CN(C)c1ccc2nc3ccc(=[N+](C)C)cc-3sc2c1 [methylene-blue]
inactive: 1 nM -2.26% | 8.33 nM -2.37% | 100 nM -2.19% | 833.33 nM 8.6% | 10000 nM -7.29%

O=S(=O)(F)Cc1ccccc1 [phenylmethylsulfonyl-fluoride]
inactive: 1 nM -2.45% | 8.33 nM -1.22% | 100 nM 2.93% | 833.33 nM 0.75% | 10000 nM 1.71%

CC(=O)OCC(=O)[C@@]1(O)CC[C@H]2[C@@H]3CCC4=CC(=O)C=C[C@]4(C)[C@@]3(F)[C@@H](O)C[C@@]21C [isoflupredone-acetate]
inactive: 1 nM 2.83% | 8.33 nM 2.61% | 100 nM 0.09% | 833.33 nM 1.17% | 10000 nM 1.02%

O=c1[nH]ccc2cc(OC3CCNCC3)ccc12
inactive: 1 nM 1.91% | 8.33 nM 0.89% | 100 nM -0.08% | 833.33 nM -3.34% | 10000 nM -7.36%

COc1cc(C=O)ccc1O [vanillin]
inactive: 1 nM 1.74% | 8.33 nM 0.89% | 100 nM 1.04% | 833.33 nM -1.54% | 10000 nM -2.8%

COCCOc1ccc2c(c1)ncn2-c1ccc2cccc(N3CCC(N)CC3)c2n1
inactive: 1 nM -0.92% | 8.33 nM 2.04% | 100 nM 0.64% | 833.33 nM 1.12% | 10000 nM -2.22%

Nc1ncnc2c1c(-c1cccc(OCc3ccccc3)c1)cn2C1CC(CN2CCCC2)C1 (stereo in doubt)
active: 10000 nM 27.9%
inactive: 1 nM -0.48% | 8.33 nM 0.04% | 100 nM 1.98% | 833.33 nM 0.14%

O=C(/C=C/c1ccc2c(c1)OCO2)N1CCCCC1 [ilepcimide]
inactive: 1 nM 0.84% | 8.33 nM 0.26% | 100 nM 1.04% | 833.33 nM -1.12% | 10000 nM 0.82%

c1ccc2c(c1)CCC[C@H]2Nc1nc2ccccc2[nH]1
inactive: 1 nM 2.74% | 8.33 nM 2.66% | 100 nM 1.8% | 833.33 nM -1.92% | 10000 nM -0.48%

O=C1C(=C(O)/C=C/c2ccc(O)cc2)C(=O)[C@@](O)([C@@H]2O[C@H](CO)[C@@H](O)[C@H](O)[C@H]2O)C(=O)[C@H]1[C@@H]1O[C@H](CO)[C@@H](O)[C@H](O)[C@H]1O
inactive: 1 nM 0.73% | 8.33 nM -1.02% | 100 nM -0.24% | 833.33 nM -0.74% | 10000 nM -2.44%

Cc1ccc(NC(=O)c2ccc(CN3CCN(C)CC3)cc2)cc1Nc1nccc(-c2cccnc2)n1 [imatinib]
inactive: 1 nM 2.28% | 8.33 nM 1.75% | 100 nM 5.42% | 833.33 nM 7.15%
active: 10000 nM 20.1%

COC(=O)C1=C(C)N(C)C(C)=C(C(=O)OC)C1c1ccc(C(F)(F)F)cc1
inactive: 1 nM 1.98% | 8.33 nM -2.17% | 100 nM 0.85% | 833.33 nM 2.1% | 10000 nM 8.02%

NC(=O)C1=CN([C@@H]2O[C@H](COP(=O)(O)OP(=O)(O)OC[C@H]3O[C@@H](n4cnc5c(N)ncnc54)[C@H](OP(=O)(O)O)[C@@H]3O)[C@@H](O)[C@H]2O)C=CC1
inactive: 1 nM 0.75% | 8.33 nM 3.17% | 100 nM 2.16% | 833.33 nM 0.8% | 10000 nM -1.27%
